Experimental data: the supplement of paper PMC11732987, “Enantioselective OTUD7B fragment discovery through chemoproteomics screening and high-throughput optimisation” (Communications Chemistry, 2025)
Values without a mark were called inactive.

Tests used:
Assay in all cases: log2 ratio of Biotin-Ahx-Ub-VS probe labelling (fragment/DMSO); higher = less target engagement (more negative = stronger competition), active = hit call of the paper (q ≤ 0.05, log2 ratio ≤ -1)
Settings in all cases: compound concentration: 200 uM; treatment time: 3 h
ALG13 = biological target: T1, ALG13 (UniProt Q9NP73)
T1 sequence (whole entry): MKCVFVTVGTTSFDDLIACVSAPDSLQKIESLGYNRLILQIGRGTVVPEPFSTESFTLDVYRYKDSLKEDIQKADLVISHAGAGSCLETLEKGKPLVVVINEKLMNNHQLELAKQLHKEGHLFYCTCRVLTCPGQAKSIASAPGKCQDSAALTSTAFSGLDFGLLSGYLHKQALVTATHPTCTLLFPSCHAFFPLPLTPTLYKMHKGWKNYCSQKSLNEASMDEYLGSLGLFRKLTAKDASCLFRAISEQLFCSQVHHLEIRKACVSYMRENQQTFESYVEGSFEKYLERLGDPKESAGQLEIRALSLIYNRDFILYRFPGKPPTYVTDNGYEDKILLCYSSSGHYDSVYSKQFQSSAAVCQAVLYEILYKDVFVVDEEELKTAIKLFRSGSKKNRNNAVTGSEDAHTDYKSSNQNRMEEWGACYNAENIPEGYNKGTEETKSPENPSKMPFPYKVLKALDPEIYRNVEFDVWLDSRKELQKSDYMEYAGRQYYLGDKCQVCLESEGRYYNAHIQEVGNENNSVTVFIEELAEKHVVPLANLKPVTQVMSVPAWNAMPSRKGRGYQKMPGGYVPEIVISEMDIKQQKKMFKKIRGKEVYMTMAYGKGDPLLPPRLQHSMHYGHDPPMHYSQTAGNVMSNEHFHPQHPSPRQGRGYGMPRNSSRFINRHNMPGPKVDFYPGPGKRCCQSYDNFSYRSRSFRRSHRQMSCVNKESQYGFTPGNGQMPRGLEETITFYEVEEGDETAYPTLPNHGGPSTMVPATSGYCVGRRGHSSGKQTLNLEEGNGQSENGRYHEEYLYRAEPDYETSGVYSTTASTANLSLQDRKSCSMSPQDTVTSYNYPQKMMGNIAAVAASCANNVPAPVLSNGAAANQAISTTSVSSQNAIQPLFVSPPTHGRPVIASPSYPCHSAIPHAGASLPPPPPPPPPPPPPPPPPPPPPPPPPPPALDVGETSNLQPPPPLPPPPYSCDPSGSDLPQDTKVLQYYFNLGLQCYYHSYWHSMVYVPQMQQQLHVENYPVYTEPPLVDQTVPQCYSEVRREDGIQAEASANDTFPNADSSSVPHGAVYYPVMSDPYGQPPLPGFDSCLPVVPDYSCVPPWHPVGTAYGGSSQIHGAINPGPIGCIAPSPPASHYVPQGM
How it was run: (§1)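 Fragment (200 µM) or vehicle was incubated for 3 h with triplicate HEK293T lysate samples of 495 µg, which were then treated with Biotin-Ahx-Ub-VS at 0.5 µM final for 1 h. Labelled DUBs were enriched on NeutrAvidin, digested with LysC and trypsin, and analysed by diaPASEF LC-MS/MS. Values are average log2 fragment/vehicle ratios from an unpaired t-test on global-median-normalised Spectronaut label-free quantities, using proteins with ≥2 unique peptides.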

ATXN3 = ATXN3 (UniProt P54252)
Sequence of ATXN3 (P54252 whole entry): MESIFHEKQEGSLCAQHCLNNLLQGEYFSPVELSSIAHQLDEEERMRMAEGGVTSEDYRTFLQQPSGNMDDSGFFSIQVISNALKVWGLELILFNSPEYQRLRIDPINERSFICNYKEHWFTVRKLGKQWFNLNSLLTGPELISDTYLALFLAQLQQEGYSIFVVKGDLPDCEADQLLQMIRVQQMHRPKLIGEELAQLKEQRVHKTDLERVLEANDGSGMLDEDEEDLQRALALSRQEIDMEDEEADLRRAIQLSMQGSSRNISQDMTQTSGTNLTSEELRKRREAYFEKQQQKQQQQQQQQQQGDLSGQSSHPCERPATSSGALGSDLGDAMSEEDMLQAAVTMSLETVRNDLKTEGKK
How it was run: as §1

BAP1 = biological target: T2, BAP1 (UniProt Q92560)
T2 sequence (whole entry): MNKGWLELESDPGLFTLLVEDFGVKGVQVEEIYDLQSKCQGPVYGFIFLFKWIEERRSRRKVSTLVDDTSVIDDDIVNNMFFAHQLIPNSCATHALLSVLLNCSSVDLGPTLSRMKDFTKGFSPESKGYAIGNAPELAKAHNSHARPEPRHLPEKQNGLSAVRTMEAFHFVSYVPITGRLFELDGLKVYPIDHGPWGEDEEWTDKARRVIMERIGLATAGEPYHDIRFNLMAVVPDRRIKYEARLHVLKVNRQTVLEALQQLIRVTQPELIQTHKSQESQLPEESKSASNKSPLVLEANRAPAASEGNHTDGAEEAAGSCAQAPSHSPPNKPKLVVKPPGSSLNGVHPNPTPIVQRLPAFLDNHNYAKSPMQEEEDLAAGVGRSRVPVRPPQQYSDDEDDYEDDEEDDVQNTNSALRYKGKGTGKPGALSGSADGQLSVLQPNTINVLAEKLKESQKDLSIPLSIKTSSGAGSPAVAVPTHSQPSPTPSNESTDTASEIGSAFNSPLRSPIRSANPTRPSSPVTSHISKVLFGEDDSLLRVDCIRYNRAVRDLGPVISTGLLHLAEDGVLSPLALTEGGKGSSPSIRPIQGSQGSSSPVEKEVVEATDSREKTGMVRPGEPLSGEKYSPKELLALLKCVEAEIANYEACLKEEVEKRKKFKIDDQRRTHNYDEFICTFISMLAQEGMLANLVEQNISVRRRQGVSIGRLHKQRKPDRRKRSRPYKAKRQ
How it was run: as §1

EIF3F = EIF3F (UniProt O00303)
Sequence of EIF3F (O00303 whole entry): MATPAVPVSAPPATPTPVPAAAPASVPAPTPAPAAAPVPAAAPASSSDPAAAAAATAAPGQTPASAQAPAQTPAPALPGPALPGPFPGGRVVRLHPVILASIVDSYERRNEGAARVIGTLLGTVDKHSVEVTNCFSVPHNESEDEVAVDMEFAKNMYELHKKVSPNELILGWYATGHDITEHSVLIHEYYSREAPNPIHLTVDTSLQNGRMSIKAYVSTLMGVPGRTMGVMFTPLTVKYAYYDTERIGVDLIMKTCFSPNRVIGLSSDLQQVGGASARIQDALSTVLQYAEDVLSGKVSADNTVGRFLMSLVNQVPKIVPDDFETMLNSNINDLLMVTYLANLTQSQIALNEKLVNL
How it was run: as §1

EIF3H = EIF3H (UniProt O15372)
Sequence of EIF3H (O15372 whole entry): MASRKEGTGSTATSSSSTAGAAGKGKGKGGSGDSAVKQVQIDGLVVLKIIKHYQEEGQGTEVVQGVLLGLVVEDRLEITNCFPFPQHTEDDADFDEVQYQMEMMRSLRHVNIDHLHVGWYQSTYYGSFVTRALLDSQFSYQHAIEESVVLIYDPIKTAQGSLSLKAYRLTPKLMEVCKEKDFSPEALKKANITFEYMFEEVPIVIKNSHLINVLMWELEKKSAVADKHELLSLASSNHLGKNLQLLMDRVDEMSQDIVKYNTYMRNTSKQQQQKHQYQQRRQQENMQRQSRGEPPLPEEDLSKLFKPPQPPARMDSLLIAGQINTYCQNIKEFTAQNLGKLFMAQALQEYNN
How it was run: as §1

FAM105A = biological target: T3, FAM105A (UniProt Q9NUU6)
T3 sequence (whole entry): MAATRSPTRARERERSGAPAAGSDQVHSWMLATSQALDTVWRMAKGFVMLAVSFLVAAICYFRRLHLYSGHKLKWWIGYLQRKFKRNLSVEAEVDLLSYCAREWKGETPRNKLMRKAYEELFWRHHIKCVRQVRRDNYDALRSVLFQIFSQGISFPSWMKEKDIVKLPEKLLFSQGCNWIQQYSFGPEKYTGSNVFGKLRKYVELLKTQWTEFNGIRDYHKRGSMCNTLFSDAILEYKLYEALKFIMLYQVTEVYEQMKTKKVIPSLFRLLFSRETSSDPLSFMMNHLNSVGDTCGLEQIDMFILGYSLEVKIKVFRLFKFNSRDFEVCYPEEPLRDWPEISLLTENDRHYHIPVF
How it was run: as §1

OTUB1 = OTUB1 (UniProt Q96FW1)
Sequence of OTUB1 (Q96FW1 whole entry): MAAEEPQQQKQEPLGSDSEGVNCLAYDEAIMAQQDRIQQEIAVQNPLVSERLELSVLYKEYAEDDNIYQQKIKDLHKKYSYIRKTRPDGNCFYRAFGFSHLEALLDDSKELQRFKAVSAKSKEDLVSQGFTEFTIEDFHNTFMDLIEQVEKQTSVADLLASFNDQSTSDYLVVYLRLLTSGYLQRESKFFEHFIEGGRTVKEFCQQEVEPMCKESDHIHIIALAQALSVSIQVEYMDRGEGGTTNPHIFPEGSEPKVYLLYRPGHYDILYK
How it was run: as §1

OTUD4 = biological target: T4, OTUD4 (UniProt Q01804)
T4 sequence (whole entry): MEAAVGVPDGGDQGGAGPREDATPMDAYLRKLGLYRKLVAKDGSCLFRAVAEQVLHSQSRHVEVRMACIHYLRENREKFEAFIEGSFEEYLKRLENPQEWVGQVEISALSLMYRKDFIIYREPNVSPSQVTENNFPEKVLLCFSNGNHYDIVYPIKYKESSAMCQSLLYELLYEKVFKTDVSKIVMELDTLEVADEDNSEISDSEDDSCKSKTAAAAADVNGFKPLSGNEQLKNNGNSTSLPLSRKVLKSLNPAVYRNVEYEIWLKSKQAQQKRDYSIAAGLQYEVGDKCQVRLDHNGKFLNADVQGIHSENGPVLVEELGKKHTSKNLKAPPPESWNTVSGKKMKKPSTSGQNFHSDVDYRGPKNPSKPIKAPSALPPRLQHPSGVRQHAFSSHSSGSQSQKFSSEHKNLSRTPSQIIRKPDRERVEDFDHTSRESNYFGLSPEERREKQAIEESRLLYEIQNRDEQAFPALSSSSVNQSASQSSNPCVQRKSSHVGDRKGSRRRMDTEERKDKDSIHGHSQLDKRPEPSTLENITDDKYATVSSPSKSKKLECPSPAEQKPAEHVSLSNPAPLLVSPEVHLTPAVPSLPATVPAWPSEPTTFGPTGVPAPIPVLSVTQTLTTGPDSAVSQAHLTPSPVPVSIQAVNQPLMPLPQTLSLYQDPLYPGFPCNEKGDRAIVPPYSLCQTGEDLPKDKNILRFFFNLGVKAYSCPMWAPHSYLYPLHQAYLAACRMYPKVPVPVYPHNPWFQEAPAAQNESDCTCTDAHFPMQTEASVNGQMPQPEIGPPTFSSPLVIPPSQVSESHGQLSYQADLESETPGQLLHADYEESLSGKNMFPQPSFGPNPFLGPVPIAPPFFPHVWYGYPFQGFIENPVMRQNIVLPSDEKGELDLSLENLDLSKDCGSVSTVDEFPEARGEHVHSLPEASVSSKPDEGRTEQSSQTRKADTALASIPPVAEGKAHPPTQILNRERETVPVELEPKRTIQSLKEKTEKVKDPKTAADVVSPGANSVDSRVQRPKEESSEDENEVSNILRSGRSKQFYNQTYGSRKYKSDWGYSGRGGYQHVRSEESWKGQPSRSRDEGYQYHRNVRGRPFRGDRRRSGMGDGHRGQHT
How it was run: as §1

OTUD5 = biological target: T5, OTUD5 (UniProt Q96G74)
T5 sequence (whole entry): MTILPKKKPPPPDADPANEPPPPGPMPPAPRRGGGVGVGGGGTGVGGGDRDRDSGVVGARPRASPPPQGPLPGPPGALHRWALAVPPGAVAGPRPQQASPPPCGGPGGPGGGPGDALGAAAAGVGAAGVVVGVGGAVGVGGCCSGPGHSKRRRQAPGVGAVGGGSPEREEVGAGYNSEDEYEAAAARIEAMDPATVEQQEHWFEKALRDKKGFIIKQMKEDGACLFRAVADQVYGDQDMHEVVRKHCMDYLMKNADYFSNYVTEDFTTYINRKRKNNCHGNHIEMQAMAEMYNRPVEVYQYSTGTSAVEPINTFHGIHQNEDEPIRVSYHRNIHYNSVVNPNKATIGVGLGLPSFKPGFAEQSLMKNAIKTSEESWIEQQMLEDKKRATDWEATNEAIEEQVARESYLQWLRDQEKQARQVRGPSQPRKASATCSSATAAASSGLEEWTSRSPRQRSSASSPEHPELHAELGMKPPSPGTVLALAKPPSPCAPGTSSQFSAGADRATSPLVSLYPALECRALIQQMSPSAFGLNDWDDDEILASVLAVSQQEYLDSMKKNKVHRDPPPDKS
How it was run: as §1

O=C(CCl)NCc1ccc(N2CCOCC2)nc1
log2 ratio of Biotin-Ahx-Ub-VS probe labelling (ALG13): 0.174 | log2 ratio of Biotin-Ahx-Ub-VS probe labelling (ATXN3): -0.193 | log2 ratio of Biotin-Ahx-Ub-VS probe labelling (BAP1): -2.61 (active) | log2 ratio of Biotin-Ahx-Ub-VS probe labelling (EIF3F): -0.156 | log2 ratio of Biotin-Ahx-Ub-VS probe labelling (EIF3H): 0.183 | log2 ratio of Biotin-Ahx-Ub-VS probe labelling (FAM105A): 0.479 | log2 ratio of Biotin-Ahx-Ub-VS probe labelling (OTUB1): 0.0139 | log2 ratio of Biotin-Ahx-Ub-VS probe labelling (OTUD4): -0.539 | log2 ratio of Biotin-Ahx-Ub-VS probe labelling (OTUD5): -0.385
